Compound activity (PubChem BioAssay)
Cycloheximide cs – counter-screen hit for Shiga toxin inhibitors, cycloheximide. cell reporter, cycloheximide protein synthesis inhibition counterscreen. max response, %. 300,000 compounds, 12% hits; in the data active = max response mostly above about 13%, no sharp cut-off; inactive = mostly below about 14%; note: read at 38.3 µM for the half of the compounds with a filed dose; 0% is about no effect
FMDV antiviral – foot and mouth disease virus antiviral activity | 410,000 compounds, 1.2% hits | FMDV antiviral cell-based qHTS | Potency, µM (titrated, usually from 57.9 µM), for the others: at the highest dose activity change, negative = inhibition, actives largely listed as inhibitors | AID 1159524; calls by dose curve; tested in HEK293T cells; note: read-out not given here; potency is the fitted concentration of half-maximal effect; % is set by controls: 0 for no effect and ±100 for the full control effect; nearly all actives have a fitted effect of over 45% in size
MARV entry inh – blocks Marburg virus binding to or entry into cells; Marburg virus pseudotyped entry inhibition, cell reporter; Potency, µM (titrated, usually from 37.8 µM), inactives show at the top dose activity change, negative = inhibition, hits mostly inhibitors; 300,000 compounds, 1.8% hits; AID 540276; calls by dose curve; tested in HEK293 cells; note: potency is the fitted concentration of half-maximal effect; % is set by controls: 0 for no effect and ±100 for the full control effect
Lassa entry inh – Lassa virus entry inhibition; Lassa virus pseudotype entry inhibition, cell reporter; Potency, µM (top dose mostly 37.9 µM), for the others: at the top dose activity change, negative = inhibition, most hits filed as inhibitors; 300,000 compounds, 1.2% hits; calls by dose curve; tested in HEK293 cells; note: potency is the fitted concentration of half-maximal effect; % is set by controls: 0 for no effect and ±100 for the full control effect; nearly all actives have a fitted effect of over 50% in size
Shiga toxin inh – blocks Shiga toxin action in Vero cells. Vero cells, Shiga toxin protein synthesis inhibition reporter. 290,000 compounds, 9.2% hits. AID 2315. inhibition, % at 38.7 µM; in the data active = inhibition mostly above about 28%, no sharp cut-off; inactive = mostly below about 43%; note: 0% is about no effect
HCV inh – blocks hepatitis C virus | Huh7.5.1 HCVcc-Cre infection, luciferase reporter, 44 h | Potency, µM (doses to about 41.8 µM), for inactives: top-dose activity change, negative = inhibition, usual class: inhibitors | 340,000 compounds, 3.4% hits; active = well fitted inhibition curve with a large enough effect; inconclusive = small, poorly fitted or top-dose-only effect, or another doubt; inactive = no such curve, though single readings can be large or run the other way; note: potency is the fitted concentration of half-maximal effect; % is set by controls: 0 for no effect and ±100 for the full control effect
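After 44 h co-culture of compound, cells and HCVcc-Cre (~0.5 moi), substrate is added for 15 min at room temperature and luciferase measured over 15 sec. Cells were seeded at 1,000/well and pre-cultured 4 h.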
* marks the source's active call; other numbers are inactive results; ? = inconclusive; / = no result shown; [ ] = another dose, or the depositor's remark. An excerpt weighted towards active compounds, which were near 13% of everything screened.

SMILES | Cycloheximide cs | FMDV antiviral | MARV entry inh | Lassa entry inh | Shiga toxin inh | HCV inh
Cc1cc(Oc2ccc(Br)cc2)nc(SCC(=O)c2ccccc2)n1 | -2.0 | ? | ? | -19.3% | -10.5 | 3.4%
Cc1ccc(CN(Cc2ccco2)C(=S)Nc2ccccc2C)cc1 | -2.1 | -9.1% | ? | ? | -13.2 | ?
C#CC1(O)CCC2C3CCC4=CC(=O)CCC4=C3C=CC21C (centres undefined) | / | -10.1% | -0.2% | -9.2%[46.1 µM] | / | 12.2%
CCCc1ccc2c(N)c(C#N)sc2n1 | 5.9 | / | -0.3% | -8.6% | 21.9 | 17.5%
COc1ccc2nc(NC(=O)C3CCCO3)sc2c1 (centres undefined) | 65.1* | 5.3% | ? | ? | 100.6* | 15.9%
Cc1ccc2nc(Cl)c3cc(C(=O)NCCCN4CCCC4)sc3c2c1 | -2.0 | -1.8% | 10µM* | -18.4%[46.1 µM] | -12.4 | 8.91µM*
O=C(COc1ccc2ccccc2c1Br)Nc1cccnc1 | 36.8* | -11.7% | / | / | 137.6* | ?
CC(=O)Nc1ccc(C(=O)OCc2ccc(Br)cc2)cc1 | 8.1 | -8.5% | 8.7% | ? | 33.4 | -3.8%
CC(C)(C)OC(=O)N[C@H](Cc1ccccc1)C(=O)N1CCC(C(=O)O)CC1 | -0.9 | -6.2% | 13.5% | 1.6% | -4.4 | 5.6%
COc1ccc(-c2noc(-c3ccc(N4CCC(C)CC4)c([N+](=O)[O-])c3)n2)cc1OC | / | 0.0% | -11.4%[46.1 µM] | -9.6%[46.1 µM] | / | /
c1cncc(-c2nc(NCCCN3CCOCC3)c3c4c(sc3n2)CCC4)c1 | 7.0 | -2.0% | 10µM* | ? | -4.3 | ?
COc1cc(/C=C(\C#N)c2nc3ccccc3[nH]2)ccc1Oc1ccc([N+](=O)[O-])cn1 | 23.5* | 13.5% | ? | -6.1% | 18.3 | 0.891µM*
CC(=O)Nc1ccc(N/C=C/C(=O)c2ccc(Br)cc2)cc1 | -1.8 | 35.0% | / | / | 4.1 | 1.0%
CCC(=O)c1ccccc1OCCSc1nc(C)cc(=O)[nH]1 | 3.9 | 13.1% | -0.9% | -22.5%[14.3 µM] | -1.4 | 10.3%
COc1ccccc1C(=O)Nc1c(-c2ccccc2)nc2ccccn12 | -3.5 | -4.9% | 5.1%[46.1 µM] | -7.4%[46.1 µM] | -4.4 | -21.4%
COc1cc(NC(=O)C(C)C)ccc1NC(=O)c1ccco1 | 58.3* | / | 26.1% | 8.2% | 63.3 | -3.0%
CCCCCCCNC(=O)C1(CC2CC(c3ccccc3)=NO2)CCN(C(=O)OC(C)(C)C)CC1 (centres undefined) | / | 56.7% | / | / | / | -4.5%
S=C(Nc1ccc(Br)cc1)N1CCCC1 | 27.0* | 90.3% | 17.0% | 3.5% | 24.2 | 3.1%
O=c1cc(-c2ccc(O)cc2)oc2ccccc12 | 36.9* | 68.5% | / | / | 54.7* | ?
O=C(CNCCc1ccccc1)Nc1ccc(C(=O)N2CCCCC2)cc1 | 27.9* | 15.8% | 10.9%[46.1 µM] | 1.6%[46.1 µM] | 72.9 | 16.5%
COc1ccc(N(C)C(=O)c2ccc3nc(-c4ccccc4)c(-c4ccccc4)nc3c2)cc1 | -1.6 | ? | ? | ? | -14.2 | 11.2µM*
Cc1ccsc1/C=N/NC(=O)c1ccc2nc[nH]c2c1 | 20.6* | 35.1% | 8.2% | 3.1% | 31.7* | 7.7%
CCCCN(CC)CCNC(=O)CN(C)S(=O)(=O)c1ccc2c(c1)c(=O)n(C)c(=O)n2C | -0.7 | -17.1% | 2.0% | 9.0% | -7.8 | 18.7%
O=C(NCc1ccccc1)c1csc2c1CCCCC2 | 21.8 | 2.6% | ? | -1.6% | 46.1 | -10.3%
COc1ccc(NC(=O)c2ccc3snnc3c2)cc1 | 46.5* | 3.0% | 5.9%[46.1 µM] | -17.1% | 63.8* | 0.5%
SMILES | Cycloheximide cs | FMDV antiviral | MARV entry inh | Lassa entry inh | Shiga toxin inh | HCV inh
CCCOc1ccc(C(=O)NNC(=S)NC(=O)c2cccs2)cc1 | -3.4 | 0.0% | 11.2µM* | ? | -3.2 | ?
CN1C(=O)CSC1=Nc1ccc(F)cc1 | -1.2 | -0.6% | ? | 6.4% | -5.4 | 24.5%
COc1ccc(S(=O)(=O)N2CCCCC2)cc1NC(=O)CCc1nc2ccccc2c(=O)[nH]1 | / | 3.9% | -16.2% | -0.2% | / | ?
O=C(Nc1nc2ccccc2n1CCN1CCCC1)c1ccc(Cl)cc1 | 16.0 | 0.2% | ? | ? | 77.9* | ?
COc1cc(CCC(=O)Nc2ccc(C)c(S(=O)(=O)N(C)C)c2)cc(OC)c1OC | -2.9 | 28.2µM* | ? | ? | -4.5 | ?
CCn1c(SCC(=O)Nc2ccc(-c3nc4ccc(C)cc4s3)cc2)nnc1-c1ccccc1 | 33.9* | / | 14.6% | 11.0% | 58.9* | -9.5%[0.335 µM]
O=C(CCc1ccc(S(=O)(=O)NC2CCCCC2)cc1)N(Cc1ccccc1)Cc1ccccc1 | -2.0 | 32.0% | 12.6µM* | ? | 1.1 | ?
O=C(c1cccc(Cl)c1)C1CCCN(S(=O)(=O)c2ccccc2)C1 (centres undefined) | -2.8 | -28.0% | / | / | -17.9 | ?
CC(C)c1ccc(/C=C/C(=O)Nc2ccc(CN3CCOCC3)cc2)cc1 | 11.0 | 28.2µM* | -1.8%[46.1 µM] | ? | 11.8 | 2.24µM*
CCCCOC(=O)c1ccc(NC(=S)NC(=O)c2c(Cl)cnn2C)cc1 | 3.0 | ? | 1.9%[46.1 µM] | 1.3% | -17.5 | 10.8%
CCN1CCN(C(=O)/C=C/c2ccc(OC)c(OC)c2)CC1 | 5.9 | -8.5% | -1.1% | -2.3% | -2.2 | 8.0%
CCCCCCCNC(=O)C1(CC2CC(c3cccc(Br)c3)=NO2)CCNCC1 (centres undefined) | 8.2* | -14.1% | / | / | 32.6* | -6.8%[8.37 µM]
COc1cccc(CN2CCNC(=O)C2CC(=O)NC2CCOCC2)c1OC (centres undefined) | -3.2 | -5.7% | / | / | -8.2 | ?
COc1ccc(NC(=O)N2CCCc3cccc(C)c32)cc1 | 9.8 | ? | / | / | 11.5 | -3.1%
O=C(Nc1ccc(-c2noc(CCc3ccccc3)n2)cc1)c1ccco1 | 57.6* | -31.6% | ? | ? | 84.9* | ?
Cc1sc(NC(=O)C2CCCCC2C(=O)O)c(C(N)=O)c1C (centres undefined) | -2.7 | 30.2% | -4.1% | -3.1% | -13.5 | -6.5%
CC(=O)Oc1ccc(/C=C/c2nc3ccccc3c(=O)o2)cc1 | -1.8 | -12.3% | ? | ? | -32.7 | 30.9%
COc1ccc(-n2ccnc2SCC(=O)Nc2cc(C)on2)cc1 | -1.1 | -29.2% | ? | -22.3% | -7.6 | -24.3%
COc1ccccc1C(C)Nc1ccc(S(=O)(=O)N2CCN(C)CC2)cc1[N+](=O)[O-] (centres undefined) | / | -13.1% | / | / | / | 11.2µM*
